# Laboratory results from the supplement of paper PMC3334620.
# The full ranking holds about 33,000 sequences; the median of “E-score (-0.5 to 0.5)” is about -0.041, and the highest 2% start at about 0.37. Only a selection was taken, and the highest values are over-represented in it overall.
# Molecular target: T1, Ecm22 (UniProt Q05958)
# T1 sequence: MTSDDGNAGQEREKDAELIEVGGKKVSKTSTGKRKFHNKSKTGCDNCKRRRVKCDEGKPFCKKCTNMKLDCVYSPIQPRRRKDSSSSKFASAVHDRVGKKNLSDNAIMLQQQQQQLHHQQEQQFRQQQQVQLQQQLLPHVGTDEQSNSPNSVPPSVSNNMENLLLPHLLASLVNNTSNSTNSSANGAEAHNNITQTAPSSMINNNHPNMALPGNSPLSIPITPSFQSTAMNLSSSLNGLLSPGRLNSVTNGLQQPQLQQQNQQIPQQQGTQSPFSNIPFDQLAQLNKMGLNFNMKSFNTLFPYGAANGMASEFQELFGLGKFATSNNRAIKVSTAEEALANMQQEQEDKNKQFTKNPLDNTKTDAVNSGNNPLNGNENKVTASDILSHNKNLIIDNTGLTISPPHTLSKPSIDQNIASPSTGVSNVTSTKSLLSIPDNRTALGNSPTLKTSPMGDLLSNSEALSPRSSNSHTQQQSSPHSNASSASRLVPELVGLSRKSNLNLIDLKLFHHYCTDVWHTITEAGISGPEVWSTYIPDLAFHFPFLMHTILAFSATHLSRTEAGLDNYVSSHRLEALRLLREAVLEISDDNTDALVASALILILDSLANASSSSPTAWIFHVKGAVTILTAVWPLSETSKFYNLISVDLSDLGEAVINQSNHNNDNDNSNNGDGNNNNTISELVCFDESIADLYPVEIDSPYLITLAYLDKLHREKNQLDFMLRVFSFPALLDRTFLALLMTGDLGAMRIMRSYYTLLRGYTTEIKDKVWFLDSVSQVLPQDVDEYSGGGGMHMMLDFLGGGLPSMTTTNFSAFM
# Test: PBM E-score (8-mer binding enrichment) (E-score (-0.5 to 0.5)); higher = stronger / more preferred TF binding
# Settings: protein concentration: 200 nM; construct: GST-full length
# Procedure: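 Universal 'all 10-mer' protein binding microarrays (Agilent AMADID 015681) probed with GST-tagged S. cerevisiae TFs (full-length or DBD) made by in vitro transcription/translation (PURExpress), about 100-200 nM. Bound TF was detected with fluorescent anti-GST. Each ungapped 8-mer (which stands for itself and its reverse complement) is scored by the PBM enrichment score (E-score), a modified Wilcoxon-Mann-Whitney statistic from -0.5 to +0.5, computed with the Universal PBM Analysis Suite. Scale: above 0.35 generally sequence-specific binding.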
row,Sequence,PBM E-score
1,ACAGTAAC,0.00997
2,GTCCGTGA,0.0485
3,GTTTAAAC,0.285
4,AAGAGGGC,-0.297
5,GCTCGCTA,0.31
6,CCCGTAGC,0.154
7,AACAGGTA,-0.0274
8,AACGAATT,0.36
9,AAGGAGGC,-0.319
10,CCGAGAAC,0.204
11,ATCGTAAA,0.436
12,ATGGACAT,-0.107
13,AGATCCGG,-0.0497
14,CGTTCCCA,0.443
15,CCCGATCA,0.197
16,GGCGTTTA,0.166
17,CTGGCTCC,-0.202
18,ACCGAAAG,0.0863
19,TCGTACCA,0.488
20,ATCGGTCG,0.211
21,GCATACGA,0.446
22,ACGAACAC,0.318
23,AAACACCG,0.14
24,AACGAAGG,0.398
25,ACACCGTA,0.313
26,AGGTCGGC,-0.138

row,Sequence,PBM E-score
1,ACGCTACA,-0.0355
2,TAATACCA,0.0168
3,CGTAAATA,0.377
4,CACGAGCA,0.0712
5,CCTCGTGC,0.0902
6,AGGAGCCG,-0.0656
7,CTTTCGTA,0.428
8,CTGAACTA,-0.092
9,GAACTTGC,-0.0845
10,CACGTAGC,-0.026
11,GGCGCCCA,-0.0786
12,CCAACGAA,0.0596
13,CCGGCCGA,-0.113
14,ACGTTCGC,0.157
15,TCGTTTCA,0.396
16,CGTATGGC,0.4
17,CAGTCGTA,0.418
18,AGTACAAA,0.0199
19,GCGTTTAC,0.227
20,CATACGTA,0.288
21,GAAACGAC,0.41
22,TAACGTGA,-0.142
23,CCGTACAA,0.4
24,TAGTACAA,0.0161
25,CGTTTACC,0.435
26,CCCATTAG,-0.248

row,Sequence,PBM E-score
1,CCCGTTCC,0.447
2,AGGATGAG,-0.0765
3,CTACGATC,0.325
4,AATCGTCT,0.0505
5,ATTGTACG,0.431
6,ATAGCCCC,-0.223
7,AGTTTGCC,-0.117
8,CGTTCCAA,0.365
9,GACGATTA,0.0551
10,CCACGATA,0.0166
11,CCGTATCG,0.291
12,AACATACG,0.373
13,ATCTACCC,0.0111
14,CGCAACGC,0.0974
15,TACGAAGA,0.444
16,CGCAACGA,0.448
17,CTTTCCGC,-0.0543
18,AGGTATAA,0.211
19,AGTAGGCC,0.00266
20,GACACTCC,-0.0444
21,CGCCCAGA,-0.104
22,ATCCCAGC,-0.0508
23,GGGGCTAC,-0.0133
24,ATCGCTCC,0.185
25,AGTCCCAA,-0.193
26,AACGAGGG,0.439

row,Sequence,PBM E-score
1,CTTTTTTA,-0.19
2,ACGAATTC,0.269
3,AATCTGTG,-0.0802
4,CGTTCGTA,0.461
5,ACTAAACC,-0.00061
6,ATGGAACG,0.402
7,TCTTCGAA,0.108
8,CATACGGA,0.362
9,CAGTTCCG,0.14
10,ACCGTTCG,0.229
11,AGGTGCTG,-0.371
12,CAAGCTTC,0.0567
13,CCGTATCC,0.337
14,AAGCGAAT,0.277
15,AAAGCTGT,-0.108
16,CTCCGCGC,-0.0267
17,CTCCCGTC,0.121
18,GTATAAAA,0.335
19,AAGCTCGT,0.38
20,CCCCAGCA,-0.237
21,CTCGCATC,0.304
22,ACCACCAT,-0.103
23,TCTGCTAA,-0.086
24,ATTCGTAC,0.468
25,ACCCCGAC,-0.0233
26,ATACGAGC,0.49

row,Sequence,PBM E-score
1,AGACGAGC,0.211
2,ATGAACGC,0.118
3,TATCGTAA,0.363
4,GACCAGGC,-0.228
5,ACGAGATG,0.365
6,ACTCAACC,-0.0151
7,CGTACCCC,0.453
8,ATTCTGGG,-0.192
9,GACGACTC,-0.0985
10,CGGTACCA,-0.0083
11,GCGAAATA,0.0791
12,AGGAACGG,0.459
13,ATTAACGC,0.122
14,TACATGGA,-0.119
15,TGCAGCCA,-0.171
16,CGAAGGAG,0.129
17,ACTTTTAT,-0.217
18,CGTACAGA,0.382
19,AATACGGC,0.268
20,ATCGATGA,-0.0837
21,GCCGGCGA,-0.117
22,GGTTGTCA,-0.195
23,AATCTCGT,0.386
24,CGAATACG,0.362
25,ATGTACGC,0.112
26,AGCCATTA,0.18

row,Sequence,PBM E-score
1,GCGAACAA,0.148
2,ATCGTAGC,0.385
3,CTAAACAG,-0.109
4,CGTGGATC,-0.0292
5,CCGAGCTC,0.219
6,AGAAACGA,0.424
7,AGGGACGG,-0.256
8,TCAGTCGA,0.0318
9,CCGGATAA,0.0584
10,GCTTCCCC,-0.098
11,ACGGTCAA,0.297
12,AGTACACC,0.0652
13,GGTCGTCA,0.0226
14,AGAGGAAG,-0.167
15,TCACTCGA,0.163
16,ATTCGTGA,-0.00041
17,GAGAACGC,0.117
18,GACGAAAA,0.196
19,CAGATATC,-0.0887
20,GAGAGGGA,-0.212
21,AGCGTGGG,-0.0957
22,ACCAGCTA,-0.0229
23,ACGGAACT,0.157
24,ATTCGTTA,0.309
25,AGCGACGA,0.195
26,CCGTTCCA,0.373

row,Sequence,PBM E-score
1,CGTACGTA,0.367
2,TCGCACGA,0.183
3,ACCTTCGG,0.188
4,CGTTACGC,0.256
5,CCTCGGAC,0.246
6,GGCTCGGA,0.0976
7,GAGGCTCA,-0.237
8,CATACCAG,-0.0569
9,CAGAGTCA,-0.226
10,AACGAGTG,0.421
11,GAACGAAC,0.453
12,AAAGACGC,-0.118
13,CAGGAACG,0.463
14,ATACGGAT,0.332
15,AAGACGTC,0.00719
16,CCTACGGA,-0.34
17,ACGAGGAC,0.42
18,TAATACGA,0.437
19,CAACGAAC,0.272
20,AGTGTTGA,-0.109
21,CAATTGAC,-0.0565
22,ACACTCCT,-0.163
23,AGGGAACC,0.00984
24,ACCGGATC,-0.0309
25,CAATACGC,-0.0345
26,ATTCTCAG,-0.308

row,Sequence,PBM E-score
1,ACCGAGCC,0.245
2,AGTCCCAG,-0.0584
3,CACGTTCA,-0.131
4,CAAGCGGG,-0.0323
5,ACGCCGTG,-0.146
6,CGCCGTTC,0.362
7,ATCGTTAG,0.201
8,AGTAAACA,0.0411
9,AGGGAGAT,-0.275
10,AATCTTTA,-0.0885
11,GTCCAGCA,-0.169
12,ACCCGTAC,0.374
13,GTACGATA,0.456
14,GCACGAAC,0.222
15,ACTACGAT,0.182
16,GTACGAGA,0.482
17,GGGCCGTA,0.333
18,AGCAACGA,0.407
19,GGCTACGA,0.424
20,TCGTTCCA,0.475
21,TAGGGAGA,-0.252
22,CGGCGTAG,-0.00106
23,AAGGAACC,0.0815
24,ACCACAAC,0.0744
25,AACCTCTT,-0.0421
26,CTCACGAC,-0.0734

row,Sequence,PBM E-score
1,CGCTCGTA,0.467
2,ACCCCCCT,-0.25
3,CTTACGAC,0.394
4,GATTCGTA,0.45
5,AGCAACAT,-0.112
6,ATGATACG,0.377
7,CGAGTCAC,0.106
8,CGTATTTA,0.369
9,TGGACCAA,-0.206
10,TCTCGTAA,0.438
11,ACAACGAC,0.295
12,ACGAGGTG,0.397
13,CGGGAACC,0.0199
14,TCATACGA,0.463
15,ATACGTAC,0.342
16,ACACGAGT,0.24
17,AACCCAGC,-0.207
18,AAGATACA,-0.046
19,TGAAGTCA,-0.133
